Laboratory results as given in PubChem BioAssay (NCI).
Compounds without any hit were thinned out: in the full panel of roughly 79,000, 15% have a hit. Activity calls are given as the source filed them. No stated cut-off is given here; in the data, active means growth inhibition above about 70%; inactive means the rest.

Tests used:
[1] = NCI Yeast Anticancer Drug Screen. Data for the rad50 strain (AID 155);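 further: 0% = growth of vehicle-only cultures of the same strain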; details: S. cerevisiae rad50 strain growth inhibition, active compounds read high
How it was run: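 Relative growth inhibition (compound vs vehicle) was measured in yeast with a defined repair-gene alteration.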

[2] = NCI Yeast Anticancer Drug Screen. Data for the mec2-1 strain (AID 157); details: S. cerevisiae mec2-1 strain, active compounds read high
How it was run: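 mec2-1 yeast strain, carrying an alteration in DNA damage repair or cell cycle control, was exposed to compounds; growth inhibition was measured relative to vehicle-treated controls.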

[3] = NCI Yeast Anticancer Drug Screen. Data for the sgs1 mgt1 strain (AID 161);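 further: 0% = growth of cultures given vehicle only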; details: S. cerevisiae sgs1 mgt1 strain, active compounds read high
How it was run: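 Growth of a repair-deficient yeast mutant was monitored after compound treatment and expressed as inhibition relative to vehicle-treated cultures.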

[4] = NCI Yeast Anticancer Drug Screen. Data for the cln2 rad14 strain (AID 165);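 further: 0% = growth equal to vehicle treated cultures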; details: S. cerevisiae cln2 rad14 strain, active compounds read high
How it was run: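 Yeast carrying cln2 and rad14 alterations (cell cycle control and DNA damage repair) were exposed to compounds. Growth inhibition was measured against vehicle-treated controls.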

[5] = NCI Yeast Anticancer Drug Screen. Data for the bub3 strain (AID 167); details: S. cerevisiae bub3 mutant strain, active compounds read high
How it was run: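 Screening used yeast with an engineered genetic alteration affecting cell cycle control. Compound-exposed cultures were compared with vehicle cultures, and reduced growth was taken as inhibition.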

[6] = NCI Yeast Anticancer Drug Screen. Data for the mlh1 rad18 strain (AID 175); details: S. cerevisiae mlh1 rad18 strain growth inhibition, active compounds read high
How it was run: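 Growth inhibition of the yeast strain was measured after compound exposure and expressed relative to vehicle-treated controls. The strain carries defined defects in DNA damage repair.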

[7] = at 5.0 µM (retest, dose inferred, filed as 0.5)
[8] = at 50.0 µM (retest, dose inferred, filed as 5.0)

Measured: growth inhibition

C/C(=C\c1ccc2c(c1)OCO2)[N+](=O)[O-]
inactive: [2]; [7] 7% | [3]; [7] 16% | [4]; [7] -6% | [4]; at 50.0 µM 40.1% | [5]; [7] 10% | [5]; at 50.0 µM 51% | [6]; [7] 11%
active: [1]; [7] 93% | [1]; [8] 98% | [1]; at 50.0 µM 98.2% | [2]; [8] 100% | [2]; at 50.0 µM 73.5% | [3]; [8] 97% | [3]; at 50.0 µM 83.4% | [4]; [8] 99% | [5]; [8] 96% | [6]; [8] 99% | [6]; at 50.0 µM 70.8%

Oc1ccc2ccccc2c1O
active: [1]; [8] 81% | [3]; [8] 84% | [5]; [8] 90% | [5]; at 50.0 µM 70% | [6]; [8] 92% | [6]; at 50.0 µM 86.2%
inactive: [1]; [7] 13% | [1]; at 50.0 µM 66.4% | [2]; [7] 3% | [2]; [8] 59% | [2]; at 50.0 µM 50.9% | [3]; [7] 7% | [3]; at 50.0 µM 57.3% | [4]; [7] -5% | [4]; [8] 30% | [4]; at 50.0 µM 34% | [5]; [7] 32% | [6]; [7] 20%

COC1OC(COC(C)=O)C(OC(C)=O)C(OC(C)=O)[CH]1[Hg][I] (centres undefined)
active: [1]; [7] 99% | [1]; [8] 99% | [1]; at 50.0 µM 99.2% | [2]; [7] 99% | [2]; [8] 99% | [2]; at 50.0 µM 99.6% | [3]; [7] 100% | [3]; [8] 100% | [3]; at 50.0 µM 99.6% | [4]; [7] 99% | [4]; [8] 99% | [4]; at 50.0 µM 98.9% | [5]; [7] 99% | [5]; [8] 99% | [5]; at 50.0 µM 99.3% | [6]; [7] 99% | [6]; [8] 99% | [6]; at 50.0 µM 99.2%

Cc1cc(N(CCCl)CCCl)ccc1C=Nc1ccc(-c2csc(COc3ccccc3)n2)c(Cl)c1
active: [1]; [8] 93% | [1]; at 50.0 µM 94% | [2]; [8] 90% | [2]; at 50.0 µM 95.6% | [3]; [8] 95% | [3]; at 50.0 µM 95% | [4]; [8] 94% | [4]; at 50.0 µM 89.1% | [5]; [8] 91% | [5]; at 50.0 µM 90.3% | [6]; [8] 94% | [6]; at 50.0 µM 94.5%
inactive: [1]; [7] 4% | [2]; [7] -13% | [3]; [7] 23% | [4]; [7] -10% | [5]; [7] 6% | [6]; [7] 52%

O=[N+]([O-])/C=C/c1ccccc1
inactive: [3]; [7] 62% | [4]; [7] 64%
active: [1]; [7] 94% | [1]; [8] 99% | [1]; at 50.0 µM 98% | [2]; [7] 85% | [2]; [8] 100% | [2]; at 50.0 µM 99.2% | [3]; [8] 99% | [3]; at 50.0 µM 98% | [4]; [8] 100% | [4]; at 50.0 µM 98.3% | [5]; [7] 85% | [5]; [8] 99% | [5]; at 50.0 µM 96.4% | [6]; [7] 71% | [6]; [8] 100% | [6]; at 50.0 µM 98.1%

[Br][Hg][CH2]COC[CH2][Hg][Br]
inactive: [3]; [8] 51%
active: [1]; [7] 95% | [1]; [8] 99% | [1]; at 50.0 µM 99.4% | [2]; [7] 98% | [2]; [8] 100% | [2]; at 50.0 µM 99.6% | [3]; [7] 98% | [3]; at 50.0 µM 99.5% | [4]; [7] 83% | [4]; [8] 99% | [4]; at 50.0 µM 98.8% | [5]; [7] 96% | [5]; [8] 99% | [5]; at 50.0 µM 99% | [6]; [7] 95% | [6]; [8] 99% | [6]; at 50.0 µM 99.1%

C[C@]12CC[C@H](OC(=O)COc3ccc(N(CCCl)CCCl)cc3)C[C@@H]1CC[C@@H]1[C@@H]2CC[C@]2(C)NC(=O)CC[C@@H]12
active: [1]; at 50.0 µM 70%
inactive: [1]; [7] 17% | [1]; [8] 50% | [2]; [7] 7% | [2]; [8] 11% | [2]; at 50.0 µM 49.2% | [3]; [7] 19% | [3]; [8] 57% | [3]; at 50.0 µM 19.1% | [4]; [7] 17% | [4]; [8] 36% | [4]; at 50.0 µM 5.4% | [5]; [7] 22% | [5]; [8] 59% | [5]; at 50.0 µM 16.1% | [6]; [7] 25% | [6]; [8] 48% | [6]; at 50.0 µM 8.2%

COc1cc(OC)c(OC)cc1/C=C/[N+](=O)[O-]
inactive: [1]; [7] 35% | [1]; [8] 64% | [2]; [7] 24% | [3]; [7] 46% | [4]; [7] 9% | [4]; [8] 39% | [5]; [7] 12% | [5]; [8] 67%
active: [1]; at 50.0 µM 85.9% | [2]; [8] 85% | [2]; at 50.0 µM 90.9% | [3]; [8] 85% | [3]; at 50.0 µM 90.8% | [4]; at 50.0 µM 77.8% | [5]; at 50.0 µM 94.8% | [6]; [7] 71% | [6]; [8] 91% | [6]; at 50.0 µM 92%
